Assay outcomes from PubChem.
D1 ag: human D1 receptor agonism; P21728; HEK293 T-REx D1 cells, calcium flux, agonist mode; activation, % at 2 µM; 360,000 compounds, 1% hits; AID 504660; in the data active means activation above about 30%; further: 0% is about no effect
Target sequence (P21728 whole entry, looked up): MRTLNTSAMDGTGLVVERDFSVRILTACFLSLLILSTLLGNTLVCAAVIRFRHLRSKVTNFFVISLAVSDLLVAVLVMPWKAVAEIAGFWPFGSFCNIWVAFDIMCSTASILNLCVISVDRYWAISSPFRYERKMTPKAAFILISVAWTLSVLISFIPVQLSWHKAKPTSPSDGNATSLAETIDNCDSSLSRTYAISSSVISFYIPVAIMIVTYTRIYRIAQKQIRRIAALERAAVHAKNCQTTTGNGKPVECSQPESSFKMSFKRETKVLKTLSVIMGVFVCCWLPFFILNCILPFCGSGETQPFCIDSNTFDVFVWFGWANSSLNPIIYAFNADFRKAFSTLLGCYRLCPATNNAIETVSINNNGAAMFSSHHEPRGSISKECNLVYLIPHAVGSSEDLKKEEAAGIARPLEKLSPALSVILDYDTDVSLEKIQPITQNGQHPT
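Tetracycline-induced HEK293 TREx D1 cells, force-coupled to calcium signalling, were dye-loaded with a no-wash calcium kit. Compound was pin-added after a 10 s baseline. Fluorescence was read kinetically at 1 cycle/s for 180 s, with calcium rises flagged as agonism.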
D1 antagonist: human D1 dopamine receptor antagonism. P21728. HEK293 TREx D1 cells, calcium flux, dopamine EC80; hits give low values. activity change, negative = inhibition, % at 10 µM. 360,000 compounds, 3.2% hits. AID 504652; in the data active means activity change below about -30%; further: on the % scale 0 is the no-effect control and ±100 the full control effect
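Using tetracycline-induced force-coupled D1 Hek293 cells and a calcium dye, signals were followed for 180 s after compound, then for 180 s after EC80 dopamine, to detect inhibitors.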
D1 potentiator: human D1 dopamine receptor positive modulation; AID 504651; potentiation, % at 10 µM; HEK293 TREx D1 cells, calcium flux, dopamine EC20 potentiation; P21728; 360,000 compounds, 0.036% hits; in the data active means potentiation above about 30%; further: 0% is about no effect
DRD3 antagonist: blocks the human D3 dopamine receptor; P35462; D3R cells, DiscoveRx beta-arrestin luminescence, antagonist mode; hits give low values; max response, negative = inhibition, %; 360,000 compounds, 2.5% hits; AID 652054; in the data active means max response below about -50%; inconclusive means no clear call, values can overlap the other calls; further: on the % scale 0 is the no-effect control and ±100 the full control effect
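Cells expressing the human receptor were seeded at 1500 cells/well, incubated overnight at 37 degrees C in 5% CO2, then exposed to library compounds with dopamine controls for 90 minutes at 37 degrees C before luminescent detection.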
D3 ag: D3 dopamine receptor (human) agonism; D3R DiscoveRx beta-arrestin cells, luminescence, 90 min; max activation, %; 410,000 compounds, 0.58% hits; AID 652048; in the data active means max activation above about 30%; further: 0% is about no effect
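Agonist-mode cell screen: cells plated at 1500/well and incubated overnight at 37 °C, then exposed to library compounds for 90 min at 37 °C. Detection reagent was added for 30–60 min at room temperature, and luminescence was read.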
An asterisk follows results filed as active; ? = inconclusive; . = no result given. Shown are actives, neighbours in structure and some others; about 6% of the full set was active somewhere.

SMILES | D1 ag | D1 antagonist | D1 potentiator | DRD3 antagonist | D3 ag
O=C(Nc1ccc2nc(SCC(=O)N3CCCc4ccccc43)sc2c1)c1cccc(Cl)c1 | 8 | -3 | 1 | . | -7
O=C(COC(=O)c1cccc(S(=O)(=O)N2CCN(c3ccccc3)CC2)c1)NCC1CCCO1 (centres undefined) | 3 | -34* | -4 | 10 | 1
Cc1ccccc1CSCC(=O)NC1CCCC1 | -3 | -45* | -2 | -1 | 2
CCc1c(C)sc2nc(C(C)C)nc(SCC(=O)N3CCc4ccccc4C3)c12 | 1 | 7 | 1 | 58 | 50*
CN(C)CCC1Sc2ccccc2Oc2ccccc21 (centres undefined) | 28 | 0 | -6 | -64* | 0
O=C(O)c1cccc(S(=O)(=O)NCC2CCCO2)c1 (centres undefined) | 0 | -3 | 6 | 6 | -2
CCN1C(=O)c2ccccc2S(=O)(=O)c2ccc(C(=O)NCc3ccc(C)cc3)cc21 | 1 | -11 | -1 | . | 1
O=C(CN1CCC(C(=O)c2ccc(F)cc2)CC1)Nc1ccc(F)cc1 | 7 | -7 | -7 | -71* | 1
O=S(=O)(Cc1ccccc1)N1CCN(C/C=C/c2ccccc2)CC1 | 47* | -33* | -12 | ? | -24
O=C(NCCc1nc2ccccc2n1Cc1ccc(F)cc1)c1ccco1 | -1 | 1 | 0 | . | -1
O=S(=O)(c1ccc(Cl)cc1)N1CCN(c2nc(-c3ccc(Cl)cc3)nc3ccccc23)CC1 | 0 | -36* | 2 | . | .
COc1ccc(-c2nc(SCC(=O)NCc3nc4ccccc4n3C)n3[nH]c(=O)cc3n2)cc1 | 1 | -8 | 0 | . | 18
Cc1ccc(Cl)cc1NC(=O)CSC(N)=O | 14 | 8 | 11 | -68* | -1
CCc1cc2c(-c3ccccc3)cc(=O)oc2cc1OC(C)C(=O)NCC1CCC(C(=O)O)CC1 (centres undefined) | 1 | -11 | 2 | 114 | 44*
CC(CN1CCCCC1)OC(=O)Cc1ccc(Cl)cc1 (centres undefined) | 2 | -1 | -4 | -58* | 3
Cc1cccc(Nc2nc(N)nc(CN3CCN(c4ccccc4F)CC3)n2)c1 | . | . | . | -53* | 1
CCc1ccc(C2c3c(oc4ccc(F)cc4c3=O)C(=O)N2c2nc(C)c(C(=O)OC)s2)cc1 (centres undefined) | 0 | -69* | -10 | . | 1
CC(C)(C)NCC(O)CSc1nc(-c2ccc(C(N)=O)s2)cs1 (centres undefined) | . | . | . | . | 2
O=C(/C=C/c1cccc([N+](=O)[O-])c1)c1ccco1 | 2 | -9 | 2 | ? | -13
O=C(c1cnn(-c2ccc(F)cc2)c1-n1cccc1)N1CCN(c2ccccc2)CC1 | 2 | -13 | -1 | . | 1
COc1ccc(C)cc1NC(=O)NCc1ccc2c(c1)CCN2C(=O)c1ccccc1 | 0 | -2 | -4 | . | -29
CCN1/C(=C\C(=S)Nc2ccccc2)Sc2ccccc21 | 7 | -4 | -2 | -14 | 2
CCOc1ccccc1CNC(=O)c1cccn1-c1nnc(N2CCCC2)s1 | 4 | -2 | -2 | . | 1
CCc1[nH]nc2c1C1(CCN(C(=O)c3ccccc3)CC1)C(C#N)=C(N)O2 | 1 | -8 | -2 | -8 | 1
CCN(CC)C(=O)c1oc2ccc(S(=O)(=O)N3CC(C)CC(C)C3)cc2c1C (centres undefined) | 4 | -5 | -11 | 4 | 7
SMILES | D1 ag | D1 antagonist | D1 potentiator | DRD3 antagonist | D3 ag
C=CCN1c2ccccc2[C@]23C[C@@H](C(=O)OC)N(C(=O)NCCC)C2=NC(C(=O)OC)=C(C(=O)OC)[C@H]13 | 10 | -33* | 0 | -10 | -18
COc1ccc(OCCCNCCc2ccccc2)cc1 | 17 | -11 | -9 | -52* | -27
COC(=O)CSc1nnc(-c2ccncc2)n1N | 0 | 7 | -3 | 13 | -4
[O-][n+]1ccccc1SSc1cccc[n+]1[O-] | . | . | . | . | -41
Cc1nnc2c3ccccc3c(-c3ccc(O)cc3)nn12 | 6 | -7 | -3 | 16 | -2
COc1ccc(S(=O)(=O)N(CC(=O)O)c2ccc(C)cc2)cc1 | 3 | -50* | 3 | 8 | -2
Clc1ccc2c(NCCNC3CCCCC3)ccnc2c1 | . | . | . | -98* | -20
O=P(O)(O)C(O)(Cc1cnc2ccccn12)P(=O)(O)O | . | . | . | . | -5
COc1ccccc1-n1ncc2c(=O)[nH]c(SCC(=O)Nc3ccc(Cl)cc3)nc21 | 1 | 12 | -3 | . | 2
O=C(c1ccc(NC2=NC3CS(=O)(=O)CC3S2)cc1)N1CCN(c2ccccc2F)CC1 (centres undefined) | 3 | 1 | -13 | -61* | -10
C[C@@H](C(=O)Nc1nc2ccc(F)cc2s1)N1C(=O)C2CC=CCC2C1=O (some centres undefined) | 0 | -45* | 0 | 9 | 2
Cc1ccc(-c2cc(C(=O)N(Cc3ccc(C(C)(C)C)cc3)Cc3ccco3)no2)cc1 | 13 | 5 | 0 | . | -11
CC1Oc2cc3oc4c(O)c5c(cc4c(=O)c3c(O)c2C1(C)C)C=CC(C)(C)O5 (centres undefined) | . | . | . | 42 | 44*
COc1ccc(CCC(C)NC2CCCCCCC2)cc1 (centres undefined) | 8 | -3 | -1 | -67* | -11
O=C(NCC(c1ccc2c(c1)OCO2)N1CCN(c2ccccc2)CC1)c1ccccc1 (centres undefined) | 1 | -11 | 4 | . | -21
CCOc1ccc(NS(=O)(=O)c2ccc3[nH]cc(C(=O)NCc4ccco4)c(=O)c3c2)cc1 | 0 | -48* | 2 | . | 6
CCOc1ccc(NC(=O)CSC2=Nc3ccccc3C3=NC(CC(=O)NCc4ccc5c(c4)OCO5)C(=O)N23)cc1 (centres undefined) | 1 | -30* | -4 | . | -12
Cc1ccc(NC(=O)Cn2c(-c3ccc(F)cc3)cnc2SCC(=O)Nc2c(C)cccc2C)cc1 | 1 | -18 | -9 | -71* | -10
CN(C(=O)COC(=O)c1ccc([N+](=O)[O-])cc1)c1ccccc1 | 0 | -8 | -1 | 2 | 4
CCN(CC)c1ccc(NC(=O)c2sc3nc(-c4ccccc4)cn3c2C)cc1 | 4 | -11 | -3 | . | 1
COc1ccc(CC(N)c2csc(NC(=O)Nc3ccccc3C(C)C)n2)cc1 (centres undefined) | . | . | . | -55* | -13
CCN(c1cccc(C)c1)S(=O)(=O)c1nnc(NC(=O)C2CCCCC2)s1 | 7 | -3 | 7 | . | 3
CCOc1ccc(-n2cc(-c3ccccc3)c3c(=O)[nH]cnc32)cc1 | 1 | -68* | -9 | -7 | 9
Cc1cc(C)c2c(=O)cc(C(=O)Nc3c(C)n(C)n(-c4ccccc4)c3=O)oc2c1 | 1 | -5 | -3 | . | 2
CC(C)(C)c1ccc(C(=O)N2CCCC(c3nc4c(nnn4Cc4cccc(F)c4)c(=O)[nH]3)C2)cc1 (centres undefined) | 2 | 10 | 1 | . | 6
C=C[C@]1(C)C[C@@H](OC(=O)CO)[C@]2(C)[C@H](C)CC[C@]3(CCC(=O)[C@H]32)[C@@H](C)[C@@H]1O | . | . | . | . | 6
CCc1ccccc1Nc1sc(C(=O)c2cccc(OC)c2)c(N)c1S(=O)(=O)c1ccccc1 | 13 | 11 | -1 | . | -1
Cc1ccc(NC(=O)CCCn2c(=O)c3cccn3c3cccnc32)c(C)c1 | 1 | 0 | -1 | . | -19
CCc1noc(C)c1C(=O)N1CCN(c2cccc(C)c2C)CC1 | 4 | -31* | -6 | ? | 1
Cc1ccc2c(c1)[C@@H]1CN(C)CC[C@@H]1N2S(=O)(=O)c1ccc(F)cc1 | 7 | -3 | -10 | -63* | -21
